CHO-K1 Ca antag – M1 antagonist counterscreen hit in parental CHO-K1 cells; ATP-induced calcium, Fluo-8 fluorescence; inhibition, % at 3 µM; 360,000 compounds, 0.6% hits;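 active = inhibition above a per-plate cutoff, the plate's mean sample inhibition plus 3 SD, cut at about 24% in these data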
TMEM16A inh – blocks the mouse calcium-activated chloride channel TMEM16A; HEK293 TMEM16A/YFP iodide influx fluorescence, ionomycin; normalized B-score (activity score, 25-100; higher = stronger inhibition) at 10 µM; 310,000 compounds, 1.2% hits; AID 588511;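 active = ratio plate-corrected score three or more library SD toward inhibition, starting fluorescence score within five deviations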;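 note: score derived from kinetic fluorescence span divided by baseline fluorescence per well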
Target sequence (Q8BHY3 whole entry, looked up): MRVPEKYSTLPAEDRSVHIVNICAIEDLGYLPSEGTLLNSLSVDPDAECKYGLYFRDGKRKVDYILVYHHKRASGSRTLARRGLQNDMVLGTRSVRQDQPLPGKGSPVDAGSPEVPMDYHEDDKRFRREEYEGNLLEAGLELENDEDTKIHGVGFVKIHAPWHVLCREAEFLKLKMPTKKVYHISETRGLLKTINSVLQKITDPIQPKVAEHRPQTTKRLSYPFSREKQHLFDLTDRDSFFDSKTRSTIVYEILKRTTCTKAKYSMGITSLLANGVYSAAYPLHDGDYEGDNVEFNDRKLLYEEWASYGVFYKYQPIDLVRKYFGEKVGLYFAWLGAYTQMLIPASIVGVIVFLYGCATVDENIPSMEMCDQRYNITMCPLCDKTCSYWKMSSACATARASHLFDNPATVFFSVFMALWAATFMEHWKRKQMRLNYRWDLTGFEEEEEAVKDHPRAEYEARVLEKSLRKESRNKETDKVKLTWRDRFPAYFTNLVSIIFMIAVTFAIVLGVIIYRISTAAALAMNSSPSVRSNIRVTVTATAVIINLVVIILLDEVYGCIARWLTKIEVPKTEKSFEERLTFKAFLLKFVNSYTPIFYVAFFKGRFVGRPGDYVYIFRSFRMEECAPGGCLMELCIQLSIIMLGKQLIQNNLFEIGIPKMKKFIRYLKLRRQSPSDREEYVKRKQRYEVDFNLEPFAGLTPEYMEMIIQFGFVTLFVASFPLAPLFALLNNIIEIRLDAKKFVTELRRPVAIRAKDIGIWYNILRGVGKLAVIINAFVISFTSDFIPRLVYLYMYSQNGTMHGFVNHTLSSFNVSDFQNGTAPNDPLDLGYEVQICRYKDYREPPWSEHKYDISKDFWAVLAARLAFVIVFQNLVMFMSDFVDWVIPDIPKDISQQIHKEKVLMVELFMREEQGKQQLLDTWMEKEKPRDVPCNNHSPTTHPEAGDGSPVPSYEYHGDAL
CHO-K1 Ca ag – M1 agonist counterscreen hit in parental CHO-K1 cells. Fluo-8 calcium fluorescence; scaled to maximal ATP response, vehicle zero. activation, % at 3 µM. 360,000 compounds, 0.48% hits; in the data active = activation above about 15%;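 note: untransfected CHO-K1 host cells lacking M1 receptor as counterscreen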
TMEM16A act – activates or potentiates the mouse TMEM16A chloride channel. Q8BHY3. HEK293 TMEM16A/YFP-H148Q/I152L, iodide quench fluorescence; hits give low values. B-score at 10 µM. 340,000 compounds, 0.3% hits. AID 623877;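 active = fluorescence-ratio B-score plate-corrected deviation score at least 3 library SD below zero, with starting fluorescence score within 5 deviations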;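 note: channel opened by trigger with iodide after compound preincubation; score built on the fluorescence ratio of max minus min over baseline; more negative score means more quench and so TMEM16A activation or potentiation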
NTR1 ag – agonists of human neurotensin receptor NTR1; NTR1-U2OS beta-arrestin-GFP spot imaging, agonist mode; AID 493036; P30989; activation, % at 20 µM; 330,000 compounds, 0.17% hits;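 active = activation at or above 40% of the spot to cytoplasm intensity ratio, with at least 20 cells analyzed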
CHO-K1 Ca PAM – M1 PAM counterscreen hit in parental CHO-K1 cells; ATP EC20, Fluo-8 calcium fluorescence; 0% at ATP EC20, 100% at ATP max; activation, % at 3 µM; 360,000 compounds, 0.02% hits;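 active = activation above the run cutoff, the mean activation of all test compounds plus 3 SD, cut at about 40% in these data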;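 note: peak over basal fluorescence ratio in a 140 s read after ATP addition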
Each line names hits and unclear results; the compound was inactive in the other large screens. In the library only some 2.2% were active in any assay of this set; here they are far more common.

Cc1ccc(S(=O)(=O)N2C[C@H]3C(=O)C[C@@H](c4ccccc4)N(S(=O)(=O)c4ccc(Br)cc4)[C@H]3C[C@H]2c2ccccc2)cc1	none (no result: TMEM16A inh, TMEM16A act, NTR1 ag)
Cc1cccc(C(C)C)c1NC(=O)c1ccc(CN(c2ccccc2)S(=O)(=O)c2ccccc2)cc1	CHO-K1 Ca antag 25.7
O=C(Nc1nc(=S)ss1)c1c(F)cccc1F	none
Nc1nonc1-n1nnc(C(=O)N/N=C/c2cccnc2)c1CSc1ccc(Cl)cc1	CHO-K1 Ca ag 16
CC(=O)C1CCC2C3CC=C4CC(SC(=N)N)CCC4(C)C3CCC12C (stereo not given)	none (no result: TMEM16A inh, NTR1 ag)
COC(=O)c1sccc1S(=O)(=O)Nc1ccc(C(O)(C(F)(F)F)C(F)(F)F)cc1	CHO-K1 Ca ag 60.6 (no result: TMEM16A inh, TMEM16A act, NTR1 ag)
O=c1[nH][nH]c2c1[C@H](c1ccc(Cl)cc1)O[C@H](C1CCCCC1)C2	none (no result: TMEM16A inh, TMEM16A act, NTR1 ag)
COc1ccc(C(CCNCc2ccc(N(C)C)cc2)C(C)C)cc1 (stereo not given)	CHO-K1 Ca antag 28
COc1ccc(CN(C)C(=O)/C=C/[C@H]2O[C@@H](n3cc(C)c(=O)[nH]c3=O)C[C@@H]2O)cc1OC	none (no result: TMEM16A inh, TMEM16A act, NTR1 ag)
CCCCOCCCNC(=O)C[C@@H]1C[C@@]2(C(=O)OCC)CCC=C2N(Cc2ccc(Cl)cc2Cl)C1=O	none (no result: TMEM16A inh, TMEM16A act, NTR1 ag)
CNC(=S)/N=C/NOCc1ccc(Cl)cc1Cl	TMEM16A inh 100
CC12CCC3C(CCC4CC(O)CCC43C)C1CC(O)C2 (stereo not given)	none (no result: TMEM16A inh, NTR1 ag)
Nc1ccc2c(c1)Oc1ccccc1C=C2	TMEM16A act -5.3
COc1ccc(C2C(=O)NN=C2C)cc1 (stereo not given)	none (no result: TMEM16A inh, NTR1 ag)
CC1CCc2c(sc(NC(=O)CSc3ncn[nH]3)c2C#N)C1 (stereo not given)	none
CC(C)COP(=O)(OCC(C)C)C(Nc1ccccc1)c1ccccc1 (stereo not given)	TMEM16A inh 25
COc1cnn(-c2ccc(C)cc2)c(=O)c1Cl	CHO-K1 Ca antag 25
COC(=O)c1ccccc1NC(=O)CSc1nc(N)cc(N)n1	CHO-K1 Ca antag 26
NC(=O)c1c(NC(=O)CSc2nc3c(c(C(F)(F)F)n2)CCc2ccccc2-3)sc2c1CCCC2	none
CC(=O)N=c1c(C#N)cc2c(=O)n3ccccc3nc2n1CCCOC(C)C	none
Cc1ccc(S(=O)(=O)NCc2ccncc2)cc1C	none
CC(C)(C)c1ccc(CC(=O)N2CCC2(C)C(=O)NCc2cccs2)cc1 (stereo not given)	none (no result: TMEM16A inh, TMEM16A act, NTR1 ag)
O=C1c2cc([N+](=O)[O-])ccc2-c2cc(Br)c(N=C(NO)C(F)(F)F)cc21	none (no result: TMEM16A inh, NTR1 ag)
CCC(=O)c1ccc(OCC(O)CN(CCc2ccccc2)Cc2ccccc2)cc1 (stereo not given)	TMEM16A inh 100
CC(C)CCn1nnnc1C(C(C)C)N1CCC(C(N)=O)CC1 (stereo not given)	TMEM16A inh 100
O=C(c1cc2ccccc2cc1O)N1CCCC1	CHO-K1 Ca ag 19.4
Cn1c(=O)oc2cc(S(=O)(=O)N3CCCC(C(=O)NCc4ccc5c(c4)OCO5)C3)ccc21 (stereo not given)	none
C[C@H]1CN([C@@H](C)CO)C(=O)CCCn2cc(nn2)CO[C@@H]1CN(C)C(=O)Nc1ccc(-c2cccs2)cc1	none (no result: TMEM16A inh, TMEM16A act, NTR1 ag)
S=C(NCc1ccccc1)NCc1cccc(Cl)c1	CHO-K1 Ca antag 60
CCOc1cc(C(=O)N2CCCC2)cc(OCC)c1OCC	CHO-K1 Ca antag 26
O=C(COC(=O)c1cccc(S(=O)(=O)N2CCN(c3ccccc3)CC2)c1)NCC1CCCO1 (stereo not given)	none
COC(=O)c1ccc(CNC(=O)c2cc(S(=O)(=O)NCc3ccccc3)ccc2C)cc1	CHO-K1 Ca antag 24.5 (no result: TMEM16A inh, TMEM16A act, NTR1 ag)
O=c1cc(N2CCN(c3ccc(F)cc3)CC2)[nH]c(=O)n1Cc1ccc(F)cc1	none
CCCC(=O)NC(=S)Nc1ccc(S(=O)(=O)Nc2ccc(OCC)cc2)cc1	CHO-K1 Ca ag 26.9
CCCCOCCOC(=O)C1OC1(C)c1ccccc1 (stereo not given)	none (no result: TMEM16A inh, TMEM16A act, NTR1 ag)
O=C(Nc1nc(-c2cc(F)ccc2F)cs1)c1cccc(N2C(=O)CCC2=O)c1	CHO-K1 Ca antag 31.9
O=C(CN1C(=O)c2ccccc2S1(=O)=O)Nc1ncc(Cl)cc1Cl	none (no result: TMEM16A inh)
O=C(COC(=O)C1(c2ccc(Cl)cc2)CCCC1)Nc1ncc(C(F)(F)F)cc1Cl	TMEM16A inh 100
CN(C)c1ccc(/C=C/C(=O)c2c(O)c3ccccc3oc2=O)cc1	CHO-K1 Ca ag 31.8
Cc1nn(C)c(C)c1N1C(=O)c2cccc3c(N)ccc(c23)C1=O	CHO-K1 Ca antag 30.8, CHO-K1 Ca ag 63.0 (no result: NTR1 ag)
COc1ccc(C(=O)CSc2nc3cccnc3n2C)cc1	CHO-K1 Ca antag 27.7
Cc1nc2ccccc2n1CC(O)COc1ccc(Br)cc1 (stereo not given)	TMEM16A inh 25
CSc1nc2c(c(=O)[nH]1)C(c1ccc(Br)cc1)CC(=O)N2 (stereo not given)	CHO-K1 Ca ag 16
O=C1C(Oc2ccccc2)C(c2cccs2)N1Cc1ccc2c(c1)OCO2 (stereo not given)	none
CCOc1ccccc1NC(=O)C(OC(=O)c1cnc(C)cn1)c1ccccc1 (stereo not given)	CHO-K1 Ca PAM 46.1 (no result: TMEM16A inh, TMEM16A act, NTR1 ag)
COc1ccccc1C1CCN(Cc2ccc(C)cc2)CC1	CHO-K1 Ca ag 18.1
O=C1Nc2cc(Cl)ccc2C1(N1CCNCC1)C(F)(F)F (stereo not given)	none
COc1ccc(NC(=O)CC(NCc2ccccn2)C(=O)O)cc1 (stereo not given)	CHO-K1 Ca ag 17.9
COc1cc(SC)ccc1C(=O)N(CC(=O)Nc1ccccc1Br)Cc1ccco1	none
CCOC(=O)c1ccc(NC(=O)CSc2nc3cccnc3n2C)cc1	CHO-K1 Ca antag 34.1
Cc1cccc(NC(=O)C2CCN(S(=O)(=O)c3c(C)c(C)cc(C)c3C)CC2)n1	TMEM16A inh 100
O=C(/C=C/c1ccccc1)CC(O)(c1ccccc1)C(F)(F)F (stereo not given)	none
COc1ccccc1-c1ccc(/C=C2\C=CC(=O)O2)o1	CHO-K1 Ca ag 28
O=C(Oc1ccc(C(=S)N2CCOCC2)cc1)c1cccc([N+](=O)[O-])c1	CHO-K1 Ca antag 29.3
OC(COc1cccc2ccccc12)CN1CCN(c2cccc(Cl)c2)CC1 (stereo not given)	CHO-K1 Ca ag 21.2
Cc1nnc2c(NCCc3ccccc3)nc3ccccc3n12	none
O=C(NCc1cccc(Cl)c1)c1cc(COc2ccc3ncccc3c2)on1	TMEM16A inh 100

Source: PubChem
